Results on eight compounds are retold here after PubChem BioAssay (Tox21).

A number with no mark means an inactive call. Records with an inconclusive call do not appear. The source made the active and inactive calls. Unless noted, the call rests on the fitted dose curve.

Experiment [1] in a line: Nuclear factor erythroid 2-related factor 2/antioxidant responsive element (Nrf2/ARE) small molecule agonists: qHTS cell viability counter screen in human keratinocytes (AID 1919968; active means well fitted curve in the direction sought with a large enough effect in the repeat runs; an effect the other way counts as inactive or inconclusive; further: nearly all actives have a fitted effect of over 55% in size; further: potency means the concentration at half of the fitted maximal effect). In short, it runs like this: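 Measured as CellTiter-Fluor fluorescence, this readout tracks cytotoxicity in the same wells as the ARE-luciferase screen. HaCaT reporter cells (1,500/well) received compounds after a 5 h pre-incubation and were exposed for 23 h.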
(qHTS replaces the single test concentration by a dilution series.)

Experiment [2] can be described thus: Nuclear factor erythroid 2-related factor 2/antioxidant responsive element (Nrf2/ARE) small molecule agonists: luciferase reporter gene qHTS assay in human keratinocytes (AID 1919969). Further: nearly all actives have a fitted effect of over 35% in size. Further: potency means the concentration at half of the fitted maximal effect.
The target in experiment [3] is Gonadotropin-releasing hormone receptor (Homo sapiens) (UniProt P30968). Put plainly: Human gonadotropin-releasing hormone receptor (GnRHR) small molecule agonists, calcium flux assay in GnRHR-HEK293 cells (AID 1920063). Further: nearly all actives have a fitted effect of over 35% in size. In short, it runs like this: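 Fluorescence kinetics (480 nm excitation, 540 nm emission; 3 min, 1 s steps) report calcium mobilisation in human GnRHR-HEK293 cells in agonist mode. Dye incubation: 1 h, 37 C.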
On the technique in general: Calcium assays in cells follow changes in intracellular calcium, usually with a dye or a luminescent sensor.

Experiment [4] has as its target KiSS-1 receptor (Homo sapiens) (UniProt Q969F8). Put plainly: Human kisspeptin (KISS1R) small molecule agonists, calcium flux assay in KISS1R-HEK293 cells (AID 1920064; active means well fitted curve in the direction sought with a large enough effect in the repeat runs; an effect the other way counts as inactive or inconclusive). The method, boiled down:
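Measures KISS1R agonism through calcium-sensitive dye fluorescence in stably transfected HEK293 cells, read for 3 min after pin-tool compound delivery; 15-point titrations in triplicate.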

Experiment [5] can be described thus: G protein-coupled receptor (GPCR) small molecule agonists, calcium flux assay: HEK293 wild type cell line counter screen (AID 1920065). In short, it runs like this:
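Readout: fluorescence at 480 nm excitation/540 nm emission, sampled at 1 s intervals for 3 min. Cells had been cultured 18 h, then dye-loaded 1 h at 37 C before compound or ATP addition.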

Experiment [6] in a line: p53 small molecule agonists, cell-based qHTS assay with human liver microsomes (AID 1963577).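 Further: p53 response element beta-lactamase reporter cells with liver microsomes plus NADPH.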 In short, it runs like this: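 Metabolically competent format: test substances, human liver microsomes and NADPH (both 0.5 mg/mL final) incubated with p53RE-bla cells 16 h at 37 C. Beta-lactamase reporter signal then quantified by fluorescence.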
Experiment [7] in a line: p53 small molecule agonists, cell-based qHTS assay with rat liver microsomes (AID 1963578). The method, boiled down:
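Each plate received p53RE-bla cells, then compound, then rat liver microsomes and NADPH (both 0.5 mg/mL final). Plates were held 16 h at 37 C, and beta-lactamase activity was detected with LiveBLAzer over 2 h.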

Experiment [8] is described as follows: p53 small molecule agonists, cell-based qHTS assay with rat liver microsomes: qHTS cell viability counter screen (AID 1963580). Further: nearly all actives have a fitted effect of over 45% in size. In short, it runs like this: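 Intracellular ATP, by CellTiter-Glo luminescence, defines viability. HCT-116 p53RE-bla cells, 4,000 per well, were compound-treated in the presence of rat liver microsomes and NADPH for 16 h at 37 C.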

Experiment [9] in a line: p53 small molecule agonists, cell-based qHTS assay (AID 1963582; active means well fitted activation curve with a large enough effect in the signal ratio in the repeat runs, not every such curve was filed as active; the % refers to the signal ratio). The method, boiled down:
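Compounds are pin-transferred in DMSO onto p53RE-bla cells and incubated 16 h at 37 C. The B/G FRET beta-lactamase substrate is then applied for 2 h at RT and fluorescence recorded.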

For experiment [10], the target named is 5-hydroxytryptamine receptor 2A (Homo sapiens) (UniProt P28223). As to the kind of experiment: 5-hydroxytryptamine receptor 2A (HTR2A) small molecule antagonists, cell-based qHTS assay (AID 1963586). Further: nearly all actives have a fitted effect of over 45% in size. Further: potency means the concentration at half of the fitted maximal effect. The method, boiled down: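 Antagonist-mode intracellular calcium assay: DOI (4 nM) added after 5 min compound pre-incubation at room temperature to dye-loaded HTR2A-CHO cells. Fluorescence followed for 3 min, sampled every second.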

Experiment [11] shares this target. As to the kind of experiment: 5-hydroxytryptamine receptor 2A (HTR2A) small molecule agonists, cell-based qHTS assay (AID 1963587). Further: nearly all actives have a fitted effect of over 30% in size. Further: potency means the concentration at half of the fitted maximal effect. The method, boiled down: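 Kinetic calcium-flux fluorescence (2 min, 1 sec intervals) after compound addition in agonist mode. HTR2A-CHO cells were cultured 18 h, then dye-loaded 1 h at 37 C.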
Experiment [12] deals with Muscarinic acetylcholine receptor M1 (Homo sapiens) (UniProt P11229). Put plainly: Cholinergic receptor muscarinic 1 (CHRM1) small molecule antagonists, cell-based qHTS assay (AID 1963588). Further: nearly all actives have a fitted effect of over 40% in size. In short, it runs like this:
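CHRM1-CHO calcium-flux assay, antagonist mode. Cells were seeded 18 h, dye-loaded 1 h at 37 C and given compound for 5 min at RT, then acetylcholine was added at 50nM. FDSS fluorescence was read 3 min; 15 concentrations, three runs.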

For experiment [13] the target is unchanged. Put plainly: Cholinergic receptor muscarinic 1 (CHRM1) small molecule agonists, cell-based qHTS assay (AID 1963589). Further: nearly all actives have a fitted effect of over 35% in size. The method, boiled down: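 Each compound was tested at 15 concentrations across three independent runs on dye-loaded CHO cells stably expressing human CHRM1, reading intracellular calcium fluorescence kinetically at 1 sec intervals.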
A short description of experiment [14]: cAMP Responsive Elements (CRE) small molecule agonists, cell-based qHTS assay (AID 1963590). In short, it runs like this: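 Cell line: CRE-bla HEK 293T; medium DMEM/10% dialyzed FBS/0.1 mM NEAA/1 mM pyruvate/25 mM HEPES; 3 h compound exposure; beta-lactamase FRET readout after 2 h substrate loading at RT.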
The nature of experiment [15]: cAMP Responsive Elements (CRE) small molecule antagonists, cell-based qHTS assay (AID 1963591; active means well fitted inhibition curve with a large enough effect in the signal ratio in the repeat runs, not every such curve was filed as active; the % refers to the signal ratio; further: potency means the concentration at half of the fitted maximal effect). In short, it runs like this:
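Inhibition of NKH477-driven (0.25 uM final) CRE-beta-lactamase signal in HEK293T cells, 3 h compound exposure at 37 °C, detected by FRET substrate fluorescence.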

Experiment [16] concerns the target D(2) dopamine receptor (Homo sapiens) (UniProt P14416). As to the kind of experiment: Dopamine D2 receptor (DRD2) small molecule agonists, cell-based qHTS assay (AID 1963594). Further: nearly all actives have a fitted effect of over 35% in size. The method, boiled down:
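cAMP accumulation in DRD2-HEK293 cells measured by HTRF after 1 h detection; compounds added 10 min before NKH477 (200nM […]) forskolin-analogue stimulation, 30 min at room temperature, with Ro20-1724 present at 0.1 mM final.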

The target is the same in experiment [17]. As to the kind of experiment: Dopamine D2 receptor (DRD2) small molecule antagonists, cell-based qHTS assay (AID 1963595; active means well fitted inhibition curve with a large enough effect in the signal ratio in the repeat runs, with a control signal flat; the % refers to the signal ratio). The method, boiled down: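 Antagonist mode in DRD2-HEK293 cells: after compound addition with 0.1 mM Ro20-1724, cells received quinpirole (12 nM) and NKH477 (200 nM) for 30 min at room temperature; HTRF cAMP read after 1 h detection.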

In experiment [18] the target is Beta-2 adrenergic receptor (Homo sapiens) (UniProt P07550). Put plainly: Adrenergic beta2 receptor (ADRB2) small molecule antagonists, cell-based qHTS assay (AID 1963592). Further: series mostly up to about 92 µM; nearly all actives have a fitted effect of over 50% in size. In short, it runs like this: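 Cells (CHO, stable ADRB2 overexpression) incubated 18-20hr at 37C; compounds added from DMSO; agonist mix (1nM isoproterenol, 100uM IBMX, 25uM Ro-20-1724) added; 0.5hr RT; d2-cAMP and anti-cAMP-cryptate added; 1hr RT; 665/615 nm read.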

Experiment [19] in a line: p53 small molecule agonists, cell-based qHTS assay: qHTS cell viability counter screen (AID 1963581). Further: nearly all actives have a fitted effect of over 45% in size. The method, boiled down: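 In the same plates used for the p53 bla reporter, HCT-116 cells given compounds for 16 h at 37 C received CellTiter-Glo; luminescence was recorded 30 min later at room temperature.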
On the % scale 0 is the no-effect control and ±100 the full control effect.

Chain of D(2) dopamine receptor (Homo sapiens) (P14416 whole entry, looked up): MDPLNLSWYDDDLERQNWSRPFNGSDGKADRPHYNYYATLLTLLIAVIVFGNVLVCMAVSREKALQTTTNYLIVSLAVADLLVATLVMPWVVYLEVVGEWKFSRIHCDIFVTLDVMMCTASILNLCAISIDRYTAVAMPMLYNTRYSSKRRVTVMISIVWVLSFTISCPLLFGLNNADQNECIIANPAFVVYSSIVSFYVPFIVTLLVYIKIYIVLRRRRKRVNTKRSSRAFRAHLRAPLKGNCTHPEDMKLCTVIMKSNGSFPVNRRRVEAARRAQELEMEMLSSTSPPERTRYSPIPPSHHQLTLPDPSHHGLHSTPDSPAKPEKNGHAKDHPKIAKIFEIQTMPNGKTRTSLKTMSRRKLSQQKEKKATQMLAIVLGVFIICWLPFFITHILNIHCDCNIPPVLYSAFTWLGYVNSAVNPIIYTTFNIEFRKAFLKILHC
Chain of Beta-2 adrenergic receptor (Homo sapiens) (P07550 whole entry, looked up): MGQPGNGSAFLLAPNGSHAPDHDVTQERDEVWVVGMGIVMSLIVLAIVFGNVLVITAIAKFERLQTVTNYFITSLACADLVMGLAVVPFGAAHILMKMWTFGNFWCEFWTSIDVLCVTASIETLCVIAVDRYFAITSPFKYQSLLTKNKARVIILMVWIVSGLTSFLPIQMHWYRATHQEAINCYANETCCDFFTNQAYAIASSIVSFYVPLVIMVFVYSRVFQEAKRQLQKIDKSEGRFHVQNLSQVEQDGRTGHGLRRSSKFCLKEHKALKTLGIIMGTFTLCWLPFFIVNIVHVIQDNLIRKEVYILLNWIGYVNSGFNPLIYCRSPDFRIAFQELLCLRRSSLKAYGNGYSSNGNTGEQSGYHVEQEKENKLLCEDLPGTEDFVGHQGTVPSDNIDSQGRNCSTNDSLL
Chain of KiSS-1 receptor (Homo sapiens) (Q969F8 whole entry, looked up): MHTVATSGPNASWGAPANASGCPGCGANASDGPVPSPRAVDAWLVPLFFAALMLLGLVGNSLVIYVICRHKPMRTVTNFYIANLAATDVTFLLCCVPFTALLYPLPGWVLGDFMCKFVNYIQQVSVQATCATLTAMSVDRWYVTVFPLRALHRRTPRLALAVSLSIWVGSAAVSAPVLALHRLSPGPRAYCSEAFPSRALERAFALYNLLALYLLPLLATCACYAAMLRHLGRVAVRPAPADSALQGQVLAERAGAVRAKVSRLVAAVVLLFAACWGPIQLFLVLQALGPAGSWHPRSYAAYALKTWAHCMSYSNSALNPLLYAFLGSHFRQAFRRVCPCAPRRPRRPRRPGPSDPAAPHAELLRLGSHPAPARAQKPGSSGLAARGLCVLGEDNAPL
Chain of 5-hydroxytryptamine receptor 2A (Homo sapiens) (P28223 whole entry, looked up): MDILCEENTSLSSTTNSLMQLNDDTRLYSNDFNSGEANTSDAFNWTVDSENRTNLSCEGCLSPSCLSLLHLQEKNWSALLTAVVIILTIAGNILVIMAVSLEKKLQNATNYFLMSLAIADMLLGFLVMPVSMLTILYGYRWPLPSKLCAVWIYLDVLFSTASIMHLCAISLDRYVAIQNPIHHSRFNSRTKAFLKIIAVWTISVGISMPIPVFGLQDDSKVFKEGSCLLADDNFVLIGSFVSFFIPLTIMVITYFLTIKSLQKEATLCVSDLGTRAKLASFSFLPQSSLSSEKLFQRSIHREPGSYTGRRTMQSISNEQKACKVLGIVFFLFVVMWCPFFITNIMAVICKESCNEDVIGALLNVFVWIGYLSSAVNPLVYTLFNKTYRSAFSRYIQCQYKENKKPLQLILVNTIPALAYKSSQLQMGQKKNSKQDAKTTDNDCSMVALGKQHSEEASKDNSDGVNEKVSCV
Chain of Muscarinic acetylcholine receptor M1 (Homo sapiens) (P11229 whole entry, looked up): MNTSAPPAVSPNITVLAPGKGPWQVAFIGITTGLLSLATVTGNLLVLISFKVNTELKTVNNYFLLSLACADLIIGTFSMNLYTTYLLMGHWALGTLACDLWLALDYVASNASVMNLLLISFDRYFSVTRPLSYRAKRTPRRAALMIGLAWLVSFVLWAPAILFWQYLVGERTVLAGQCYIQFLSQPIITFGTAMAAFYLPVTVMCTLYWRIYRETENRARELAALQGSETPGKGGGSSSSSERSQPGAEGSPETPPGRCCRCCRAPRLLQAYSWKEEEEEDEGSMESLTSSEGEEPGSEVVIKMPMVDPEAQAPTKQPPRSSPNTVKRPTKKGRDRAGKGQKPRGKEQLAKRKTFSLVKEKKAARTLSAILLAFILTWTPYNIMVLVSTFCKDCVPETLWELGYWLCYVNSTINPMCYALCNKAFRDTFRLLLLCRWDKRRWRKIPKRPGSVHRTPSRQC
Chain of Gonadotropin-releasing hormone receptor (Homo sapiens) (P30968 whole entry, looked up): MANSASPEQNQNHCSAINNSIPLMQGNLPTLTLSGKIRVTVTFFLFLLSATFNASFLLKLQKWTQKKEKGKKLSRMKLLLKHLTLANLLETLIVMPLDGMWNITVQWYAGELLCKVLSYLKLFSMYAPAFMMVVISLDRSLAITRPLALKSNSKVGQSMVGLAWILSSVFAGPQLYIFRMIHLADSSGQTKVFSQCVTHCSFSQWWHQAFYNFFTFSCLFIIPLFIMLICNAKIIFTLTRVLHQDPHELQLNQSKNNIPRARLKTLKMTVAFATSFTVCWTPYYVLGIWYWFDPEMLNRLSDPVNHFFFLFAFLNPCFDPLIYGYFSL

Turning to `CC(C)OCC1CO1` (stereo unspecified), the Potency entry in experiment [1], in experiment [3], in [6], in experiment [7], in [8] and in experiment [9] was “inactive” in each case. In addition, the Potency entry in experiment [10], in experiment [11], in [12], in experiment [13], in experiment [14] and in experiment [15] was “inactive” in each case. In addition, the Potency result in experiment [16] and in experiment [17] was “inactive” each time. Moreover, the Potency in [2] was 30.5 µM (active). The result in experiment [4] and in experiment [5] was inactive.
Take `CCCCCCCCN(C)CCCCCCCC`: the Potency entry in [1], in experiment [2], in experiment [3], in experiment [6], in experiment [7] and in experiment [8] was “inactive” each time. Also, the Potency entry in experiment [9], in experiment [10], in experiment [11], in experiment [12], in experiment [13] and in experiment [14] was “inactive” each time. Also, the Potency entry in [15], in experiment [18], in [16] and in [17] was “inactive” throughout. Moreover, the result in experiment [4] and in [5] was inactive.
As for `CCCC(=O)c1cc(O)c(O)cc1O`, the Potency in [1] was 9.69 µM (active); in experiment [2] it was 4.86 µM (active); in experiment [11], 0.436 µM (active). Further, the Potency entry in experiment [3], in experiment [6], in [7], in experiment [8], in [10] and in experiment [12] was “inactive” in each case. For the same compound, the result in experiment [4] and in experiment [5] was inactive.
In the case of `Cc1ccc2nc(N)[nH]c(=O)c2c1Sc1ccncc1`, the Potency result in experiment [1], in experiment [2], in [3], in experiment [6], in [7] and in experiment [8] was “inactive” in each case. The Potency result in experiment [19], in experiment [10], in experiment [11], in experiment [12], in [13] and in experiment [15] was “inactive” each time. The Potency result in [18], in [16] and in experiment [17] was “inactive” throughout. In addition, the result in [4] and in experiment [5] was inactive.
In the case of `CN1C[C@@H]2C[C@H]1CN2c1cc2c(cc1F)c(=O)c(C(=O)O)cn2C1CC1`, the activity change, negative = cytotoxicity in [1] was -0.599% [at 19 µM]; in experiment [8], 4.47% [at 13.5 µM]; in experiment [19], 10.7% [at 13.5 µM]. Moreover, the activity, positive = activation in experiment [2] is -6.17% [at 19 µM]. Moreover, the activity change in experiment [3] was -0.0937% [at 11.8 µM, stronger effect = higher value]. For the same compound, the activation in experiment [4] is -1.39% [at 15.8 µM]; in [5] it was 0.573% [at 11.8 µM]; in experiment [6], 9.29% [at 13.5 µM]; in [7], 1.2% [at 13.6 µM]; in experiment [9], 6.22% [at 13.5 µM]; in experiment [16], 2.8% [at 19 µM]. Further, the activity change, negative = inhibition was 13.7% [at 18.9 µM] in [15], -1.81% [at 19 µM] in [18] and -0.654% [at 18.9 µM] in experiment [17].
For the compound `CN1CCC[C@@H]1Cc1c[nH]c2ccc(CCS(=O)(=O)c3ccccc3)cc12`, the Potency result in experiment [1], in [2], in experiment [3], in [6], in experiment [7] and in [8] was “inactive” throughout. For the same compound, the Potency entry in [9], in experiment [12], in experiment [13], in [14], in experiment [15] and in [18] was “inactive” each time. Also, the Potency result in experiment [16] and in [17] was “inactive” in each case. The outcome in [4] and in [5] was inactive. For the same compound, the Potency in [10] was 0.365 µM (active); in experiment [11], 0.107 µM (active).
Regarding `O=C1OC(O)C(C(Cl)Cl)=C1Cl` (stereo unspecified), the Potency in experiment [1] was 63 µM (active); in experiment [2] it was 25.1 µM (active); in experiment [15] it was 44.6 µM (active). The Potency entry in experiment [3], in experiment [6], in experiment [7], in experiment [8], in experiment [19] and in experiment [10] was “inactive” in each case. Also, the Potency result in [11], in [13], in experiment [18], in experiment [16] and in experiment [17] was “inactive” each time. Further, the result in [4] and in experiment [5] was inactive.
For the compound `CCCCCCc1ccc(N)cc1`, the Potency entry in [1], in [3], in [6], in [7], in experiment [8] and in [19] was “inactive” throughout. Besides, the Potency entry in experiment [10], in experiment [11], in [12], in experiment [18], in experiment [16] and in [17] was “inactive” in each case. Further, the Potency in experiment [2] was 27.3 µM (active). Also, the outcome in [4] and in experiment [5] was inactive.
